Data taken from PubChem BioAssay AID463173 (ICCB-Longwood Screening Facility, Harvard Medical School, 2010).
Among all 52,000 compounds or so, about 1,700 (3.3%) were called active. Rule as the data show it: active = survival mostly below about 52% (no sharp cut-off); inactive = mostly above about 56%. The list comes from a sample in which actives are over-represented; it also holds similar structures and randomly drawn compounds.

tested on: Wild type; assay: growth inhibition of S. aureus wild type versus tarO mutant, primary screen, teichoic acid synthesis inhibitors, RN4220, OD600 (AID 463173); conditions: S. aureus RN4220 wild type/DeltatarO growth, OD600, 18 h, hits give low values, screened at 18.75 µg/mL (by protocol)

With Cc1ccc(-c2nc3c(c(SCc4ccc(Br)cc4)n2)Cc2c(CO)cnc(C)c2O3)cc1 as the compound, how does the survival read?
Its survival is 81% (inactive).

For Cc1cc(C)cc(NC(=O)C2CCN(S(=O)(=O)c3cn(C)cn3)CC2)c1, which survival is on record?
Its survival is 73% (inactive).

With Cc1nn2c(C)c(C(=O)NCCc3ccccc3)cnc2c1-c1ccccc1 as the compound, how does the survival read?
The survival was 55% (inactive).

With CC(=O)Nc1cccc(NC(=O)CSc2ccc(-c3sc(-c4ccccc4)nc3C)nn2)c1 as the compound, how does the survival read?
Its survival is 17% (active).

Which survival does the source give for Cc1cccc(NC(=O)CCn2nc(C)c3c(C)n(-c4ccccc4)nc3c2=O)c1C here?
Its survival is 65% (inactive).

With Cc1ccc(CNS(=O)(=O)c2ccc(C(=O)N(C)C)s2)cc1 as the compound, how does the survival read?
The survival was -6% (active).

For Cc1ccc(Cl)cc1N(C)C(=O)c1noc2c1CCCCC2, which survival is on record?
The survival was 65% (inactive).

How did the survival turn out when CCCC(=O)N(c1ccc2oc3c(c2c1)CCCC3)S(=O)(=O)c1ccc(CC)cc1 was run?
Its survival is 67% (inactive).

With CC(C)CCNC(=O)Nc1ccc2c(c1)N(C)C(=O)c1ccccc1S2 as the compound, how does the survival read?
Its survival is 135% (inactive).

With O=C(C1CCN(c2nc3ccccc3[nH]2)CC1)N1CCN(c2ccccc2)CC1 as the compound, how does the survival read?
Its survival is 85% (inactive).

O=C(c1cc(-c2ccccc2)on1)N1CCCCC1 was tested. Which survival did it give?
Its survival is 113% (inactive).

For Cc1cccc(NC(=O)c2ccc3oc(=O)c(S(=O)(=O)c4ccc(F)cc4)cc3c2)c1C, which survival is on record?
Its survival is 127% (inactive).

For COc1cc(Cl)c(C)cc1NC(=O)c1cc2ccc3cccnc3c2[nH]1, which survival is on record?
Its survival is 73% (inactive).

For CCc1ccc(CNC(=O)C2COc3ccc(OC)cc3C2)cc1 (configuration not stated), which survival is on record?
Its survival is 93% (inactive).

For CNC(=O)c1ccc2c(c1)N=C(C)c1cc(C)ccc1S2, which survival is on record?
The survival was 80% (inactive).

Which survival does the source give for COc1ccccc1C(=O)Nc1cccc(C(=O)OCc2cc(=O)n3ccsc3n2)c1 here?
Its survival is -6% (active).

Which survival does the source give for CC(C)c1ccc(S(=O)(=O)Nc2ccc(O)c(Sc3nc4ccccc4s3)c2)cc1 here?
The survival was 0% (active).

Cc1ccc(N(CC(=O)Nc2ccc(Cl)cc2)S(=O)(=O)c2cccc3nonc23)cc1 was tested. Which survival did it give?
Its survival is 125% (inactive).

Which survival does the source give for COC(=O)c1c(NC(=O)CS(=O)(=O)c2ccc(C)cc2)sc2c1CCCC2 here?
The survival was -6% (active).

COC(=O)c1cc2oc(C)cc2n1Cc1ccc(Cl)cc1 was tested. Which survival did it give?
Its survival is 72% (inactive).

Which survival does the source give for Cc1cc(Br)ccc1NC(=O)CN1C(=O)c2cccnc2Sc2ccccc21 here?
The survival was 85% (inactive).

With Cc1ccc2oc(=O)c(-c3nc(-c4cccs4)no3)cc2c1 as the compound, how does the survival read?
The survival was 94% (inactive).

How did the survival turn out when CCOc1ccc(-n2c(SCC(=O)N3CCCC3)nc3c([nH]c4ccccc43)c2=O)cc1 was run?
The survival was 73% (inactive).

Which survival does the source give for O=C(NCCn1cc(SCc2ccc(C(F)(F)F)cc2)c2ccccc21)c1ccccc1F here?
Its survival is 35% (inactive).

Which survival does the source give for Cc1nn2c(C)c(C(=O)N3CCN(c4ccc(Cl)cc4)CC3)cnc2c1-c1ccc(F)cc1 here?
Its survival is 72% (inactive).

CCCn1c(NCc2ccc(N(CC)CC)cc2)nc2ccccc21 was tested. Which survival did it give?
The survival was 0% (active).

For COc1ccc(CNC(=O)c2ccc3c(c2)N(Cc2ccc(C)cc2)CCS3)cc1, which survival is on record?
Its survival is 93% (inactive).

For c1ccc2c(c1)ncn2-c1ncnc2sc3c(c12)CCCC3, which survival is on record?
Its survival is 107% (inactive).

CCOc1ccccc1NC(=O)N1CCc2c(sc3c2CCCC3)C1c1ccccc1 (configuration not stated) was tested. Which survival did it give?
Its survival is 75% (inactive).

Which survival does the source give for Cc1ccc(S(=O)(=O)NCC(c2ccc(N(C)C)cc2)N2CCc3ccccc32)cc1 (configuration not stated) here?
Its survival is -2% (active).

CCC(Oc1ccccc1)C(=O)Nc1cc(-c2cccc(C)c2)nn1-c1ccccc1 (configuration not stated) was tested. Which survival did it give?
The survival was 89% (inactive).

COC(=O)c1cc(S(=O)(=O)NCC2CCN(Cc3cccc(F)c3)CC2)c[nH]1 was tested. Which survival did it give?
The survival was 90% (inactive).

How did the survival turn out when COC(=O)c1cc2oc(C)cc2n1Cc1cc(C)ccc1C was run?
Its survival is -2% (active).

Which survival does the source give for Cc1ccc2cccc(NC(=O)C(C)Oc3ccc(C)c(C)c3)c2n1 (configuration not stated) here?
The survival was 83% (inactive).

CN(C)c1ccc(NC(=O)CN2C(=O)c3ccccc3Sc3ccc(C(=O)N4CCCC4)cc32)cc1 was tested. Which survival did it give?
The survival was -4% (active).

How did the survival turn out when C=CCc1cccc2cc(-c3nc4ccc(C)cc4[nH]3)c(=O)oc12 was run?
Its survival is -3% (active).

For Cc1cc2c(cc1S(=O)(=O)NCc1ccc(F)cc1)OCC(=O)N2, which survival is on record?
The survival was 82% (inactive).

Cc1ccc(C(c2sc3nc(-c4ccco4)nn3c2O)N2CCN(Cc3ccccc3)CC2)cc1 (configuration not stated) was tested. Which survival did it give?
The survival was 121% (inactive).

Which survival does the source give for CCOC(=O)Cn1c(=O)n(CC2CCCO2)c2nc(-c3ccc(CC)cc3)nc(C(N)=O)c21 (configuration not stated) here?
The survival was 81% (inactive).

With CCCc1cc(=O)oc2cc(C)c3c(-c4ccccc4)c(C)oc3c12 as the compound, how does the survival read?
Its survival is 0% (active).

For COc1ccc(CCNC(=O)c2ccc3c(c2)N(Cc2ccc(Cl)cc2)C(=O)c2ccccc2S3)cc1OC, which survival is on record?
The survival was 55% (inactive).

For CCCn1c(SCC(=O)N2CCCC2)nnc1C(C)C, which survival is on record?
Its survival is 105% (inactive).

Which survival does the source give for COc1ccc(N2CCN(C(=O)Cn3cnc4nc5c(cc4c3=O)CCCC5)CC2)cc1 here?
Its survival is 78% (inactive).

How did the survival turn out when CCc1ccc(-c2cc(C)no2)cc1S(=O)(=O)Nc1ccc(Cl)cc1 was run?
The survival was 74% (inactive).

Which survival does the source give for CCn1cc2nc(SCc3cccc(OC)c3)n(Cc3ccc(Cl)cc3)c(=O)c2n1 here?
The survival was 10% (active).

Which survival does the source give for Cc1cccc(N2CCN(Cc3nnc(-c4ccccc4C)o3)CC2C)c1 (configuration not stated) here?
Its survival is 21% (inactive).

CCOC(=O)c1ccccc1Nc1cc(C)nc2nc(-c3ccco3)nn12 was tested. Which survival did it give?
The survival was 133% (inactive).

With Cc1cc(OC(C)C(=O)Nc2sc3c(c2C(N)=O)CCCC3)ccc1Cl (configuration not stated) as the compound, how does the survival read?
The survival was 82% (inactive).

For CCOC(=O)c1c(NC(=O)c2cc(Cl)ccc2Cl)sc2c1CCCC2, which survival is on record?
Its survival is 76% (inactive).

For Cc1ccc(C(=O)N2c3ccc(C)cc3C(C)(c3ccccc3)CC2(C)C)cc1 (configuration not stated), which survival is on record?
Its survival is 2% (active).

How did the survival turn out when COc1cc(CNCCSc2nnnn2C)ccc1OCc1c(F)cccc1Cl was run?
The survival was 73% (inactive).

Which survival does the source give for CC1CCc2onc(C(=O)N3CCN(c4ccccc4)CC3)c2C1 (configuration not stated) here?
The survival was 121% (inactive).

How did the survival turn out when Cc1nc(N2CCCC2)c2c(C(=O)Nc3ccc(C)c(Cl)c3)c(C)oc2n1 was run?
Its survival is 130% (inactive).

Which survival does the source give for Cc1ccc(-c2cc3ncc4c(n3n2)-c2cc(Cl)ccc2OC4)cc1 here?
The survival was 97% (inactive).

For COc1ccc(-c2nc(S(=O)(=O)c3ccc(Cl)cc3)c(N3CCCCCC3)o2)cc1, which survival is on record?
The survival was 64% (inactive).

For O=C(Nc1cccc(NC(=O)C2CCCO2)c1)c1ccco1 (configuration not stated), which survival is on record?
The survival was 102% (inactive).

How did the survival turn out when COc1cccc(CNC(=O)CCn2c(=O)c3cccn3c3cccnc32)c1 was run?
The survival was 87% (inactive).

Fc1ccc(N2CCN(c3ncnc4c3nc3n4CCCCC3)CC2)cc1 was tested. Which survival did it give?
The survival was 55% (inactive).

How did the survival turn out when O=C(CSc1ccc2ccccc2n1)Nc1nsc(-c2ccc(Cl)cc2)n1 was run?
Its survival is 68% (inactive).

Which survival does the source give for CCc1ccc(C(=O)c2cn(CC(=O)Nc3ccc(OC)cc3)c3cc4c(cc3c2=O)OCCO4)cc1 here?
Its survival is 89% (inactive).

For CCOc1ccc(-c2cc(NC(=O)Nc3cccc(C(C)=O)c3)c(C(=O)OC)s2)cc1, which survival is on record?
The survival was 81% (inactive).

How did the survival turn out when O=C1c2[nH]nc(-c3ccccc3O)c2C(c2ccccc2F)N1Cc1cccnc1 (configuration not stated) was run?
Its survival is 94% (inactive).

With O=C(CSc1ncccn1)NCCC1=CCCCC1 as the compound, how does the survival read?
The survival was 112% (inactive).

For CCOC(=O)c1c(NC(=O)c2ccc(OCC)c(Br)c2)sc2c1CCCC2, which survival is on record?
Its survival is 67% (inactive).

For COc1cccc(-c2noc(COc3cccc(C)c3C)n2)c1, which survival is on record?
The survival was 85% (inactive).

CCC(C)(C)NC(=O)C1CCN(S(=O)(=O)c2ccc3c(c2)CCCN3C(C)=O)CC1 was tested. Which survival did it give?
The survival was 71% (inactive).

With COc1ccccc1C(=O)Nc1sc(Nc2ccccc2)nc1C(N)=O as the compound, how does the survival read?
The survival was 146% (inactive).

Which survival does the source give for Cc1ccc(S(=O)(=O)c2nc(-c3ccccc3)oc2N2CCCCCC2)cc1 here?
Its survival is 6% (active).

For COC(=O)c1ccc2c(=O)n(CCCCCC(=O)N3CCN(c4cccc(C)c4C)CC3)c(=O)[nH]c2c1, which survival is on record?
Its survival is 97% (inactive).

Which survival does the source give for CCOc1ccc(-c2c(C)nn3c(C)c(C(=O)NCC(C)c4ccccc4)cnc23)cc1OCC (configuration not stated) here?
The survival was 72% (inactive).

Which survival does the source give for Cc1ccc(Nc2c(-c3ccc(C)s3)nc3ncccn23)cc1 here?
The survival was 43% (inactive).

For COC(=O)c1ccccc1NC(=O)CSc1cc(-c2ccccc2)nc(C)n1, which survival is on record?
The survival was 92% (inactive).

With COc1ccc(CCNc2nc(SCc3cccc(F)c3)nc3ccccc23)cc1OC as the compound, how does the survival read?
The survival was 80% (inactive).

CCN1CCN(c2csc3ccc(Br)cc3c2=O)CC1 was tested. Which survival did it give?
Its survival is 83% (inactive).

For Cc1ccc(C)c(Cn2c(=O)n(Cc3ccc4c(c3)OCO4)c(=O)c3oc4ccccc4c32)c1, which survival is on record?
The survival was 89% (inactive).

How did the survival turn out when COc1ccc(C(=O)Nc2cccc(-c3cn4ccsc4n3)c2)cc1OC was run?
The survival was 76% (inactive).

For Cc1nn2c(C)c(C(=O)NCc3cccc(Br)c3)cnc2c1-c1ccccc1, which survival is on record?
The survival was 53% (inactive).

With CCc1ccc(-n2c(=O)c3c(C)c(C(=O)N(C)C)sc3n(CC(=O)Nc3cc(Cl)ccc3C)c2=O)cc1 as the compound, how does the survival read?
The survival was 129% (inactive).

Cc1nc2cc(NC(=O)Nc3ccccc3Cl)ccc2n1C was tested. Which survival did it give?
The survival was 109% (inactive).

O=C(Cn1c(=O)c2ccccc2n(CC(=O)Nc2ccccc2F)c1=O)NCCc1ccccc1 was tested. Which survival did it give?
The survival was 89% (inactive).

For CN(Cc1nc(-c2ccc(Cl)cc2)no1)S(=O)(=O)c1ccccc1, which survival is on record?
Its survival is 82% (inactive).

How did the survival turn out when COc1cc2ccccc2cc1C(=O)Nc1ccc2oc(-c3ccc(F)cc3)nc2c1 was run?
Its survival is 81% (inactive).

With Cc1ccc(NC(=O)c2ccc(Cl)cc2Cl)c(C(=O)c2ccccc2)c1 as the compound, how does the survival read?
Its survival is 1% (active).

How did the survival turn out when CC(CCc1ccccc1)NC(=O)CSc1n[nH]c(-c2ccccc2)n1 (configuration not stated) was run?
The survival was 71% (inactive).

For COc1ccc(C2C=C(c3ccccc3)Nc3nc(NS(=O)(=O)c4ccc(Cl)cc4)nn32)cc1 (configuration not stated), which survival is on record?
Its survival is 0% (active).

COC(=O)c1sccc1S(=O)(=O)N(CC(=O)NCc1ccc(C)cc1)c1ccc(C)c(C)c1 was tested. Which survival did it give?
Its survival is 74% (inactive).

How did the survival turn out when Cc1ccc2oc(-c3ccc(Cl)c(NC(=O)c4cc5ccccc5o4)c3)nc2c1 was run?
Its survival is 66% (inactive).

Which survival does the source give for Cc1ccc(-c2nc(CCNC(=O)C(=O)Nc3ccc(C)c(C)c3)cs2)cc1 here?
The survival was -3% (active).

Which survival does the source give for CCC(=O)N1CCc2cc(Br)cc(S(=O)(=O)N3CCC(C(=O)Nc4ccc(OC)cc4)CC3)c21 here?
The survival was 0% (active).

Which survival does the source give for CC(=O)c1cccc(NC(=O)Cn2c(=O)c(CNc3ccc(C)cc3)cc3cc4c(cc32)OCCO4)c1 here?
Its survival is 77% (inactive).

For CCN(CCCNC(=O)CN1N=C(c2ccccc2)CCC1=O)c1cccc(C)c1, which survival is on record?
Its survival is 136% (inactive).

For Cc1ccc(Cl)cc1N1CCN(C(=O)CCS(=O)(=O)c2cc(Br)cc3c2N(C(=O)C2CC2)CC3)CC1, which survival is on record?
The survival was 80% (inactive).
